# Bioassay records as filed in PubChem BioAssay.
# D1 potentiator = potentiators of human D1 dopamine receptor; P21728; HEK293 TREx D1 cells, calcium flux, dopamine EC20 potentiation; potentiation, % at 10 µM; 360,000 compounds, 0.036% hits; AID 504651; in the data active = potentiation above about 30%; note: 0% is about no effect
# D1 agonist = human D1 receptor agonism. HEK293 T-REx D1 cells, calcium flux, agonist mode. activation, % at 2 µM. 360,000 compounds, 1% hits. AID 504660; note: 0% is about no effect
#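 Inducible HEK293 T-REx D1 cells, force-coupled to calcium signalling, were plated at 4000 cells/well with tetracycline and held overnight at 30 C. After no-wash calcium dye loading, compound-evoked calcium rise over 180 s flagged agonists.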
# TRHR PAM = allosteric enhancers of human TRH receptor; enhancement, % at 2 µM; 360,000 compounds, 0.66% hits; P34981; TRHR cells, fluo-8 calcium fluorescence, EC20 TRH enhancement; in the data active = enhancement above about 30%; note: 0% is about no effect
# Target sequence (P34981 whole entry, looked up): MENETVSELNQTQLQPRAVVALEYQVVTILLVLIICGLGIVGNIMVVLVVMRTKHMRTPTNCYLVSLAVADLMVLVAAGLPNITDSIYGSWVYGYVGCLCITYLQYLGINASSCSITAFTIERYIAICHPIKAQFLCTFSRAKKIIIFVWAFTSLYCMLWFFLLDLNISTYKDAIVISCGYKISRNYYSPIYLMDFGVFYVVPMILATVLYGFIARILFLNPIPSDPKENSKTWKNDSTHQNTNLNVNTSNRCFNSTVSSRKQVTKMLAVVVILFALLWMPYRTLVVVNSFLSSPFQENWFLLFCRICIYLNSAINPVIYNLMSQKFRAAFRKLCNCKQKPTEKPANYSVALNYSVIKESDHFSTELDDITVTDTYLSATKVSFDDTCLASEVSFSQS
#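 Enhancer read-out: after compound pinning and an initial kinetic agonist-mode read, an EC20 of TRH (10 nM final) was injected and fluo-8 calcium signal (Ex 480/Em 530) followed at 1 s/cycle for 100 cycles in TRHR-expressing cells.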
# TRHR ag = activates the human TRH receptor | TRHR cells, calcium flux fluo-8, FDSS agonist mode | 360,000 compounds, 0.18% hits | P34981 | activation, % at 2 µM; note: 0% is about no effect
#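 Agonist-mode FDSS calcium read (Ex 480/Em 530, 1 s cycles) in 1536-well TRHR cells with fluo-8 dye, after 10-cycle baseline and 23 nL compound addition; TRH at EC20 (10 nM final) added afterwards for the enhancer phase.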
# D1 antagonist = human D1 dopamine receptor antagonism | AID 504652 | 360,000 compounds, 3.2% hits | HEK293 TREx D1 cells, calcium flux, dopamine EC80; stronger effect = lower value | activity change, negative = inhibition, % at 10 µM | P21728; in the data active = activity change below about -30%; note: % is set by controls: 0 for no effect and ±100 for the full control effect
#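 Tetracycline-induced HEK293 Trex D1 cells, force-coupled to calcium, dye-loaded; compounds added and read 180 s, then EC80 dopamine added and calcium flux tracked kinetically another 180 s.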
# * marks the source's active call; other numbers are inactive results; . = not tested or not shown. The list is not random: actives were taken first. Their share in the collection is about 4.7%. Cut-off read from the data, not from the text of the source, unless noted: active = activation above about 30%; inactive = the rest.
SMILES,D1 potentiator,D1 agonist,TRHR PAM,TRHR ag,D1 antagonist
S=C(NCc1ccc2c(c1)OCO2)Nc1ccc2nsnc2c1,-7,34*,-2,2,-33*
CC(Oc1ccc(Cl)cc1)C(=O)NNC(=S)NC(=O)c1ccco1 (stereo not drawn),-3,44*,-2,0,-8
NC(=O)c1c(NC(=O)c2ccccc2)sc2c1CCN(Cc1ccccc1)C2,-10,216*,0,53*,-9
Cc1nc2ccc(NC(=O)COc3ccccc3)cc2s1,3,1,3,-1,-9
CC(C)NC(=O)COC(=O)c1ccccc1CSC1=NCCS1,-1,1,-4,0,-6
Cc1ccc(-n2ncc(C(=O)Nc3ccc4c(c3)OCO4)c2C2CCN(C(=O)OC(C)(C)C)CC2)cc1,-2,0,3,0,-2
COc1cccc(OCCNCc2ccccc2)c1,34*,4,2,0,-18
O=C(COC(=O)C1CCC(=O)N1)Nc1cc(Cl)ccc1Cl (stereo not drawn),2,3,8,-1,-80*
O=C(CSc1nc(C(F)(F)F)cc(=O)[nH]1)Nc1ccc2c(c1)OCCO2,3,3,-3,0,4
CC1=C(c2ccc(C)c(C)c2)S(=O)(=O)N(Cc2ccc(C(=O)NCc3cccc(C)c3)cc2)C1=O,-6,7,-1,1,12
COc1ccccc1CCC(=O)N1CCC(n2nccc2NC(=O)C2CCOC2)CC1 (stereo not drawn),-2,1,2,0,-8
Fc1ccc(C2=CC(c3ccc(F)cc3)n3c(nc4ccccc43)N2)cc1 (stereo not drawn),-7,2,7,0,0
CCOc1nc(C)ccc1-c1noc(-c2ccco2)n1,-5,3,-2,-1,32
Cc1ccc(/C=N/NC(=O)c2ccc3ccccc3c2)s1,-7,2,5,-1,3
O=C(COc1ccc2c(c1)OCO2)Nc1nncs1,2,2,27,-1,2
COc1ccc(/C=C/C(=O)c2ccc3c(c2)OCO3)c(OC)c1,-7,9,-4,0,7
CCOc1ccc(C(C)NC(=S)NCc2ccc(Cl)cc2)cc1 (stereo not drawn),-5,35*,-3,7,.
CC(=O)c1cccc(NC(=S)NC(=O)c2ccccc2Cl)c1,-3,6,5,0,-31*
COc1ccccc1-c1nnc(SCC(=O)NC2CC2)n1C,.,6,11,0,-59*
Cc1ccc(-c2cnc(SCCNC(=O)c3ccco3)[nH]2)cc1,-4,4,31*,0,-9
CC(=O)c1cccc(NC(=O)CSc2nc3ccccc3nc2Cc2ccc(F)cc2)c1,-1,-2,1,0,1
O=C(CCn1c(=O)c2sccc2n(CC(=O)Nc2ccccc2)c1=O)NCc1ccccc1Cl,3,1,-6,0,12
N=C1/C(=C\c2coc3ccccc3c2=O)C(=O)N=C2SC=CN12,-6,342*,53*,199*,-13
COc1ccc(C(=O)Nc2nc3ccc(S(=O)(=O)N4CCCC4)cc3s2)cc1,1,1,2,0,-32*
O=C(CSc1ccccc1)NNC(=O)c1ccncc1,1,5,32*,0,4
SMILES,D1 potentiator,D1 agonist,TRHR PAM,TRHR ag,D1 antagonist
CC(C)N1C(=O)CCC1C(=O)N1CCN(c2ccc(F)cc2)CC1 (stereo not drawn),2,2,7,1,-8
O=C(C1CC1)N1CCc2cc(S(=O)(=O)N(CCO)Cc3ccccc3)ccc21,-5,11,-5,0,-40*
COc1ccc(N2CCN(C(=S)Nc3cccc(C)c3)CC2)cc1,-2,1,-1,-1,-41*
O=[N+]([O-])c1ccc(O)c(Nc2c([N+](=O)[O-])ccc3nonc23)c1,-2,19,7,-2,-49*
Brc1ccc(C2=CC(c3cccs3)n3ncnc3N2)cc1 (stereo not drawn),1,60*,3,66*,8
N#Cc1nc(NCC(F)F)c2ncn(-c3cc(F)cc(F)c3)c2n1,2,1,2,1,-18
Cc1ccc(Nc2nc(NCc3ccco3)c3ccccc3n2)cc1,-17,47*,4,2,-66*
O=C(Cc1ccc(-n2cccc2)cc1)NCc1cccs1,-9,1,-2,-1,-34*
COc1ccccc1Nc1c2c(nc3ccc(NC(=O)c4ccc(N(C)C)cc4)cc13)CCCC2,-1,4,2,0,-27
Cc1ccc(NC(=O)c2ccc(F)cc2F)cc1NS(C)(=O)=O,9,2,-2,0,-10
CNCCC=C1c2ccccc2CCc2ccccc21,-5,21,-4,1,-79*
CC(=O)N1CCSc2ccc(S(=O)(=O)NCc3ccc(F)cc3)cc21,-4,7,3,0,-30*
CCCSc1nnc(N2C(=O)C(O)=C(C(=O)c3ccco3)C2c2ccccc2F)s1 (stereo not drawn),-4,97*,-3,29,-15
O=C(NCc1ccc2c(c1)OCO2)c1ccc(CS(=O)(=O)c2ccc(Br)cc2)o1,.,36*,6,-1,-25
Brc1ccc(CNCc2cccs2)cc1,-2,2,-3,0,-1
CN1CCN(C(CNC(=O)C(=O)Nc2ccc3c(c2)OCO3)c2ccc(F)cc2)CC1 (stereo not drawn),-2,6,17,1,-1
NS(=O)(=O)c1ccc(CCNc2ncnc3c2cnn3-c2cccc(Cl)c2)cc1,-4,0,2,0,-64*
Cc1onc(-c2ccccc2Cl)c1C(=O)NCc1nc(-c2ccc(C(F)(F)F)cc2)no1,1,9,-14,1,-37*
Cc1ccc(NC(=O)COc2ccc(CCO)cc2-n2nc3ccccc3n2)cc1C,-9,5,-3,1,-72*
COc1cccc(NC(=O)Nc2ccccc2C(N)=O)c1,2,1,2,0,-10
C1CCC(C(CC2CCCCN2)C2CCCCC2)CC1 (stereo not drawn),13,136*,26,2,67
CNC(=S)N/N=C/c1c(C)c(C(=O)c2ccc(F)cc2)n2ccccc12,-4,2,-1,1,-24
Cc1ccnc(NC(c2cc(C)ccc2O)c2ccc3cccnc3c2O)c1 (stereo not drawn),-2,0,-1,-1,-50*
Cc1ccc(NC(=O)c2cc([N+](=O)[O-])ccc2NCc2cccnc2)cc1,-12,0,1,1,-36*
Cc1cccn2c(=O)c3cc(C#N)c(=N)n(CCN4CCOCC4)c3nc12,-5,1,32*,0,12
CC(=O)OC1CC(C)N(C(=O)c2ccccc2)c2ccc(C)cc21 (stereo not drawn),0,2,-2,-1,-5
